# From PubChem BioAssay AID1259417 (TB Discovery Research, Infectious Disease Research Institute, 2018)
# Screen size: about 1,100 compounds; about 760 (69%) were called active. How the calls were made is not given here. So high a share suggests a set chosen from earlier hits. The list shows a part of the results.
# Assay: M. tuberculosis growth inhibition, HTS (AID 1259417);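 further: bacteria grown with compound for 5 days at 37 °C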
# Settings: stronger effect = higher value, concentration not given here
# [1] = M. tuberculosis DsRed fluorescence growth inhibition
# [2] = M. tuberculosis growth inhibition
Structure (SMILES),inhibition [1],inhibition [2] [%]
CC(C)(C)NCCCCOc1ccc(Cl)cc1C(C)(C)C,59% (active),43.9
COC(=O)CSc1nnc(NC(=O)c2ccc(C(C)(C)C)cc2)s1,99.1% (active),98.3
COC(=O)CSc1ccc(C#N)c(SCC(=O)OC)c1,-1.74% (active),42.7
CC(C)c1ccc(Nc2nnc(SCC(=O)Nc3ncc(S(=O)(=O)c4ccc([N+](=O)[O-])cc4)s3)s2)cc1,-1.44% (inactive),-2.42
NC1CCN(c2c(F)cc3c(=O)c(C(=O)O)cn(C4CC4)c3c2Cl)C1 (configuration not stated),99.8% (active),100
CCCS(=O)(=O)c1nnnn1-c1cccc(OC)c1,101% (active),100
CCOC(=O)COc1ccc(S(=O)(=O)Nc2c(C)cccc2CC)cc1,53% (active),92.2
COc1ccc2nc(C)cc(SCC(=O)OC(C)C)c2c1,89.3% (active),99.6
c1ccc(COc2ccccc2CNC23CC4CC(CC(C4)C2)C3)cc1,22.3% (inactive),3.79
COC(=O)c1c(NC(=O)c2c(F)c(F)c(F)c(F)c2F)sc2c1CCC2,98.2% (active),95.8
CCC(=O)Oc1cccc2ccc(C=Cc3ccccc3F)nc12,92.1% (active),87.6
O=C(Nc1ncc(Cc2cccc(C(F)(F)F)c2)s1)c1cccs1,24.1% (inactive),23.5
Cc1ccccc1OC(=O)c1sc2ccccc2c1Cl,25.5% (active),64.7
COc1ccc(OC)c(NC(=O)c2cc3cc(Br)ccc3oc2=O)c1,9.39% (active),46.5
O=C(NNc1nc2c(F)cc(F)cc2s1)c1coc2ccccc2c1=O,-0.752% (inactive),-17.4
O=C(c1cccc([N+](=O)[O-])c1)N1N=C(c2ccc(Br)cc2)CC1(O)C(F)(F)F (configuration not stated),5.59% (inactive),21
COC(=O)COc1ccc2c(=O)c(Oc3ccccc3)c(C)oc2c1,77.7% (active),88.9
O=c1cc(Cc2ccccc2)nc2c(-c3ccccc3)c[nH]n12,93% (active),96.9
FC(F)(F)c1cccc(-n2cc(-c3ccccc3)c3c(NCc4cccnc4)ncnc32)c1,4.11% (inactive),-14
CC(C)C(=O)Nc1nnc(-c2ccccc2)o1,1.9% (inactive),2.21
O=C(CCNc1cccc(Cl)c1)c1ccco1,97.7% (active),96.8
COC(=O)CSc1nnc(-c2ccc(OC)cc2OC)o1,85.8% (active),94.2

Structure (SMILES),inhibition [1],inhibition [2] [%]
Cc1ccccc1C(=O)Nc1nnc(-c2ccc(Cl)cc2)o1,83.5% (active),90.7
CCOC(=O)COc1ccc(S(=O)(=O)Nc2cccc(Cl)c2C)cc1,14.4% (active),55.5
COc1cccc(C(=O)NC(=S)Nc2ccc(N3CCN(C(=O)c4cccs4)CC3)c(Cl)c2)c1,62% (active),11.5
O=C(Oc1cccc2cccnc12)C(Cc1ccccc1)N1C(=O)C2C3CCC(C3)C2C1=O (configuration not stated),99.8% (active),101
CCOC(=O)COc1ccc2c3c(c(=O)oc2c1)CCCCC3,42.8% (active),74.2
CCOc1ccc(Nc2nc(NCc3ccco3)c3ccccc3n2)cc1,65.7% (active),78.4
Cc1c(Cc2ccccc2)c(NCCCO)n2c(nc3ccccc32)c1C#N,97.8% (active),87.9
Cc1ccc(-c2nnc3sc(Cc4ccccc4)nn23)cc1,100% (active),99.4
COc1ccc(C2=CC(c3c(C)nn(-c4ccccc4)c3Cl)n3nnnc3N2)cc1OC (configuration not stated),99.1% (active),93.4
COc1cc(NC(=O)CC23CC4CC(CC(C4)C2)C3)ccc1NC(=O)c1ccco1,-10.9% (inactive),-3.8
OC(COCCC12CC3CC(CC(C3)C1)C2)CN1CCc2ccccc2C1 (configuration not stated),1.19% (inactive),10.3
CCOC(=O)CSc1nnc(-c2ccc(OC)cc2OC)o1,42.1% (active),70.4
COc1ccccc1C(=O)Nc1sc2c(c1C(=O)NCc1ccco1)CCC2,3.89% (inactive),-6.54
CCC(=O)Oc1ccc(C(=O)Nc2cc3oc4ccccc4c3cc2OC)cc1,12% (inactive),10.7
CN(C)c1ccc(Nc2ncnc3ccc(Br)cc23)cc1,100% (active),99.4
O=C(Nc1ccc(C(F)(F)F)cc1)Nc1cccc(Cl)c1,99.7% (active),100
O=C(CSc1nnc(CNc2cccc(Cl)c2)o1)OC1CCCCC1,68.9% (active),81.6
Cc1nc2cc(C(=O)OCC(=O)NC34CC5CC(CC(C5)C3)C4)ccc2n1-c1ccccc1,-4.71% (inactive),-17.2
O=C(CCN1C(=O)C2C3C=CC(C4CC34)C2C1=O)Oc1cccc2cccnc12 (configuration not stated),100% (active),101
Cc1ccc2nc(NCc3ccccc3)[nH]c2c1,43% (active),23.1
OC(COc1ccc2ccccc2c1)CN1CCCN(CC(O)COc2ccc3ccccc3c2)CC1 (configuration not stated),37.5% (active),79.7
O=C(CSc1nnc(-c2cccs2)o1)OC1CCCCC1,28.2% (active),52.1

Structure (SMILES),inhibition [1],inhibition [2] [%]
Cc1cccc(Nc2nnc(SCC(=O)Nc3cccnc3Cl)s2)c1,3% (inactive),14.2
Cc1cc(C)n(C(=O)c2ccc([N+](=O)[O-])cc2[N+](=O)[O-])n1,0.918% (inactive),-7.93
Cc1nc2c(-c3ccc(Cl)cc3)cnn2c(N)c1-c1ccccc1,13.8% (inactive),-1.8
CCCCSc1ccc(NCCC(=O)c2ccco2)cc1,29.9% (active),60.7
COc1ccc(CC2SC(=NN=Cc3ccccc3O)NC2=O)cc1 (configuration not stated),98.1% (active),97.1
COc1ccc(Nc2cc(C)nc3c2ccc2ccccc23)cc1,18.8% (inactive),19.5
Cc1ccc(-c2nnc(NC(=O)CCOc3ccccc3)o2)c(C)c1,61.8% (active),78.2
CCOC(=O)c1ccc(NC(=O)CSc2nnc(-c3ccc(OC)cc3)o2)cc1,18.2% (active),56.7
CCCCOC(=O)CSc1nc(N)c(C#N)c(-c2ccc(OC)cc2)c1C#N,4.48% (active),30.9
CCOC(=O)c1cc(-c2ccccc2)sc1NC(=S)NC1CCN(Cc2ccccc2)CC1,18.5% (inactive),1.16
Cc1ccc(-c2nnc(NC(=O)c3ccc([N+](=O)[O-])o3)o2)c(C)c1,97.8% (active),98.1
COc1c(N2CCNC(C)C2)c(F)cc2c(=O)c(C(=O)O)cn(C3CC3)c12 (configuration not stated),99.5% (active),101
Clc1ccc(OCCCn2ccnc2)cc1Cl,98.6% (active),99.3
CCOC(=O)C1=C(c2ccc(C)cc2)C(=O)c2ccccc2C1=O,14.4% (inactive),16.3
O=C(c1ccc(Cl)cc1)C1CCCN(Cc2cnn(-c3ccccc3)c2)C1 (configuration not stated),1.81% (inactive),-16.6
CC(=O)OCCNc1cc(SCc2ccco2)c2nonc2c1[N+](=O)[O-],14.7% (inactive),11.3
COc1cccc(C=NNc2nc(=O)[nH]nc2C)c1O,91.7% (active),94.9
CC(=O)c1cccc(Nc2nc(-c3ccccn3)cs2)c1,70.5% (active),74.6
CCOC(=O)CSCC(=O)Nc1c(C(=O)C2CC2)oc2ccccc12,27.6% (active),48.3
O=C(Nc1nnc(-c2ccc(Cl)cc2)o1)c1ccc(Br)cc1,94.3% (active),95.3
COc1ccc(NC(=O)C(Cc2c[nH]c3ccccc23)NC(C)=O)cc1 (configuration not stated),93.6% (active),90.1
O=S1(=O)C=C(Sc2nnc(-c3ccncc3)o2)c2ccccc21,100% (active),101

Structure (SMILES),inhibition [1],inhibition [2] [%]
CCc1nc2ccccc2n1CCCOc1ccccc1,100% (active),101
COC(=O)c1c2c(n3ccc(C)cc13)C(=O)c1ccccc1C2=O,99.2% (active),98.8
COc1ccc(C(=O)Nc2nnc(C3=COCCO3)o2)cc1,-1.74% (inactive),-16.2
CCOc1ccc(C(=O)Nc2ccc(N3CCN(C(=O)c4cccs4)CC3)c(Cl)c2)cc1Br,14.9% (inactive),-6.08
O=C(NC(=S)N1CCc2ccccc21)c1ccccc1,20.8% (inactive),20.4
CCn1c(NCc2c(O)ccc3ccccc23)nc2ccccc21,77.8% (active),89
O=C(c1ccco1)N(CCCn1ccnc1)c1nc2ccc(Br)cc2s1,98.9% (active),98.4
CCOc1ccc(C(=O)Nc2nnc(-c3ccccn3)o2)cc1,3.93% (inactive),-4.77
Cc1ccc(NC(=O)N2CCC(c3nc4c(nnn4Cc4cccc(Cl)c4)c(=O)[nH]3)CC2)cc1,97.3% (active),99.6
c1ccc(-c2nnc(SCc3nnc(-c4cccs4)o3)o2)cc1,-2.64% (inactive),-5.86
CC(NC(=O)c1ccc([N+](=O)[O-])o1)C12CC3CC(CC(C3)C1)C2 (configuration not stated),70% (active),75.5
CC(C)(C)c1ccc(C(=O)N2N=C(c3ccccc3)CC2(O)C(F)(F)F)cc1 (configuration not stated),2.12% (inactive),-7.59
CCOC(=O)COc1ccc2c(=O)c(-c3ccccc3OC)coc2c1,10.9% (inactive),27
CC(C)CC(=O)NC(c1ccc(Cl)cc1Cl)c1c(O)ccc2ccccc12 (configuration not stated),5.28% (inactive),21
CCc1ccc(Oc2coc3cc(OC(C)C(=O)OC)ccc3c2=O)cc1 (configuration not stated),65.1% (active),92.2
COc1ccccc1-c1coc2cc(OCC(=O)OC3CCCCC3)ccc2c1=O,40.7% (active),66.9
Cc1cc(Nc2ccc(Cl)cc2)nc(NCc2ccccc2)n1,87.7% (active),79.9
COC(=O)c1c(NC(=O)c2cccc(OC)c2)sc2c1C(C(=O)OC)CC2 (configuration not stated),1.52% (inactive),-13.4
Cc1cc(Cl)ccc1NC(=O)CCc1ccc(S(=O)(=O)NCC(C)C)cc1,95.3% (active),83.6
CCOC(=O)CSc1nc(-c2ccccc2)ns1,51.6% (active),86.5
